Test results published in PubChem BioAssay AID1851 (National Center for Advancing Translational Sciences (NCATS), 2009).
Screen size: about 16,000 compounds; about 5,700 (36%) were called active. About 24% were inconclusive and are not listed. The list shows a part of the results. Unmarked numbers belong to inactive results. The call rests on the fitted dose curve; in most records, active means well fitted curve in the direction sought with a large enough effect; inconclusive means small, poorly fitted or top-dose-only effect, or effect the other way; inactive means no such curve, though single readings can be large or run the other way.

Each compound was assayed against Cytochrome P450 1A2 (Homo sapiens) (UniProt P05177) (assay: Cytochrome panel assay with activity outcomes). Details: recombinant CYP, pro-luciferin dealkylation, luminescence, p450-cyp1a2; series mostly up to 57.1 µM; activity, negative = inhibition: at the top concentration.
On the % scale 0 is the no-effect control and ±100 the full control effect.

Cytochrome P450 1A2 (Homo sapiens), sequence (P05177 whole entry, looked up): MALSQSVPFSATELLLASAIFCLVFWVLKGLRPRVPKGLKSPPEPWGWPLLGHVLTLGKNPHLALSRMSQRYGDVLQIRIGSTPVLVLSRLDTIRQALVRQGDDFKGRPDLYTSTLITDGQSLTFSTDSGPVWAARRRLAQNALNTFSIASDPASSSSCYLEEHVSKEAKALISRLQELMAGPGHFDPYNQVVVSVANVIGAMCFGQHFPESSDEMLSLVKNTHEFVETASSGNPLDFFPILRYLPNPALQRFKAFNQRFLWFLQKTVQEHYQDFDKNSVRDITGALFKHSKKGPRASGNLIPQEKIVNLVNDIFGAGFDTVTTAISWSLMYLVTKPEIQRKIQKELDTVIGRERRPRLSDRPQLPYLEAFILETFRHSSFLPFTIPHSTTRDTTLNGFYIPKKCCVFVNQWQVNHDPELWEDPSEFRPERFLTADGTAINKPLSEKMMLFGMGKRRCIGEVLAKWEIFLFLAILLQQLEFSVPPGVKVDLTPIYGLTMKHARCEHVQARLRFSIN

Row | SMILES | activity, negative = inhibition | AC50
1 | CC(C)CC(=O)Nc1ccccc1-c1nnn(CC(=O)N2CCc3ccccc3C2)n1 | -27% | –
2 | c1ccc(CCc2cccnc2)nc1 | – | 0.398 µM (active)
3 | CC(=O)N[C@H](Cc1ccc(O)cc1)C(=O)O | -11.8% [at 11.4 µM] | –
4 | O=C(O)[C@H](Cc1ccc(O)c([N+](=O)[O-])c1)N1C(=O)c2ccccc2C1=O | -17.9% [at 2.29 µM] | –
5 | O=Nc1c(O)n(Cc2ccc(Cl)cc2)c2ccccc12 | – | 14.1 µM (active)
6 | Cc1nc2cnc(N(C)C)nc2n(CCc2ccccc2)c1=O | – | 1.26 µM (active)
7 | COc1ccc(C(=O)c2c[nH]c(C(=O)NCc3cccs3)c2)cc1 | -8.62% | –
8 | CCc1cc[n+](-c2nc3ccccc3nc2C(=C=[N-])C#N)cc1 | -14% | –
9 | c1cnc(Nc2nc(-c3ccc4ccccc4c3)cs2)nc1 | – | 0.224 µM (active)
10 | CCc1c2c(nc3cccc(OC)c13)OC(CC)C2 (centres undefined) | – | 2 µM (active)
11 | O=C(CC1(O)CCCCC1)OC1CCCC1 | -12.2% [at 11.4 µM] | –
12 | O=C(CC1C(=O)N(c2ccc(Cl)cc2)C(=S)N1CCc1ccncc1)Nc1ccc(F)cc1 (centres undefined) | – | 5.01 µM (active)
13 | O=C(NCc1ccco1)c1ccc2c(=O)n(-c3ccccc3)c(=S)[nH]c2c1 | – | inactive
14 | O=C(O)C12CC3(C(=O)O)CC(C(=O)O)(CC(C(=O)O)(C1)C3=O)C2=O | -4.32% [at 2.29 µM] | –
15 | CCC1(C)Cc2c(sc3nnn(CC(=O)Nc4ccc(C)cc4)c(=O)c23)CO1 (centres undefined) | – | 14.1 µM (active)
16 | Cc1ccc(O)c(-c2cc(C(F)(F)C(F)F)nc(-c3ccccc3)n2)c1 | – | 2.82 µM (active)
17 | O=C(Cn1cccc1C(=O)c1ccccc1)NCc1cccs1 | – | 20 µM (active)
18 | CN1CCC(=C2c3ccccc3Sc3ccccc32)CC1 | -17.4% [at 25.6 µM] | –
19 | Cc1cnc(CNc2cc(-c3ccccc3Cl)ncn2)cn1 | – | 15.8 µM (active)
20 | CCO[C@H](c1cc(OC)cc([N+](=O)[O-])c1OC)[C@H](C)/C=C\CC(=O)OC | 1.93% [at 11.4 µM] | –
21 | O=C1c2ccccc2C(=O)N1CCCCN(C(=O)c1ccc([N+](=O)[O-])cc1)c1ccc(Cl)cc1 | -16.4% | –
22 | ON(CCc1ccccn1)Cc1ccccc1 | – | 2.51 µM (active)
23 | COc1ccccc1-c1cncnc1NCCc1cnc[nH]1 | – | 1.26 µM (active)
24 | Cc1ccc(C(C(=O)NCc2ccco2)N(C(=O)CNC(=O)c2cccs2)c2ccc(C)cc2)cc1 (centres undefined) | -2.44% | –
25 | O=S(=O)(c1cnccc1N1CCN(CCO)CC1)N1CCCC1 | -8.25% [at 2.29 µM] | –
26 | CC1=NCC[N@@+]1(CCc1ccccc1)Cc1ccccc1 | -17.6% [at 11.4 µM] | –
27 | COc1ccc(C(=O)N2CCCCC2)cc1S(=O)(=O)Nc1ccccc1 | -28% | –
28 | COc1cc(NS(=O)(=O)c2ccc(N)cc2)nc(OC)n1 | 1.22% [at 25.6 µM] | –
29 | CC(=O)[C@@]1(O)CC[C@H]2[C@H]3C[C@@H](C)C4=CC(=O)C=C[C@]4(C)[C@@]3(F)[C@@H](O)C[C@]21C | -14.8% [at 25.6 µM] | –
